From the supplement of paper PMC10849652
About 8,800 targets were measured; listed, in parts, are those with a hit and a random draw of the rest. About 0.5% of all pairs of compound and target were hits. Unmarked numbers belong to inactive results.

Tests used:
Test in all cases: log2 fold change, soluble protein after heating vs DMSO (PISA); higher = thermal stabilisation; K562 lysate, 10 uM; active = over 0.2 and 3.5 SD of the protein, either way, in both replicates (recomputed)
[1] = compound: CN1CC[C@H](c2c(O)cc(O)c3c(=O)cc(-c4ccccc4Cl)oc23)[C@H](O)C1 [alvocidib]
Method in brief: (§1)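 The values are log-two fold changes in thermal stability compared with solvent controls and come from duplicates. They were obtained by TMTpro 16plex LC-MS/MS, with channel sums equalised, on the supernatant after 21,000xg for 90 min. That supernatant came from crude K562 extract at 1 mg/mL protein treated with 10 μM compound for 30 min, heated for 3 min across 48°C-58°C, pooled and brought to 0.5% NP-40 at 4°C.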

[2] = compound: CN1CCc2c(c3ccccc3n2Cc2ccc(C(=O)NO)cc2)C1 [Tubastatin A]
Method in brief: as §1

[3] = compound: CNC(=O)C1=CC=CC=C1NC2=NC(=NC=C2Cl)NC3=C(C=C(C=C3)N4CCOCC4)OC
Method in brief: as §1

[4] = compound: CNC(=O)c1ccc(Nc2ncc(C(F)(F)F)c(NCc3nccnc3N(C)S(C)(=O)=O)n2)cc1 [defactinib]
Method in brief: as §1

[5] = compound: CNc1nc(-c2ccc3c(N)n[nH]c3c2)cc(N2C[C@@H](C(=O)NC3CCCCC3)CC[C@H]2C)n1
Method in brief: as §1

[6] = compound: COC(=O)N[C@@H](C)CNc1nccc(-c2cn(C(C)C)nc2-c2cc(Cl)cc(NS(C)(=O)=O)c2F)n1 [encorafenib]
Method in brief: as §1

[7] = compound: COC(=O)[C@H](CCSC)NC(=O)C1=C(C=C(C=C1)NC[C@H](CS)N)C2=CC=CC=C2
Method in brief: as §1

[8] = compound: COc1cc(Nc2ncc3c(n2)-c2ccc(Cl)cc2C(c2c(F)cccc2OC)=NC3)ccc1C(=O)O [alisertib]
Method in brief: as §1

[9] = compound: COc1cc2nc(-c3cc(F)ccc3O)nc(N[C@@H]3CNC[C@H]3C(C)(C)O)c2cc1OC
Method in brief: as §1

[10] = compound: COc1cc2ncnc(Nc3ccc(F)c(Cl)c3)c2cc1OCCCN1CCOCC1 [gefitinib]
Method in brief: as §1

[11] = compound: CS(=O)(=O)CCNCc1ccc(-c2ccc3ncnc(Nc4ccc(OCc5cccc(F)c5)c(Cl)c4)c3c2)o1 [lapatinib]
Method in brief: as §1

[12] = compound: CS(=O)(=O)N1CCN(Cc2cc3nc(-c4cccc5[nH]ncc45)nc(N4CCOCC4)c3s2)CC1 [pictilisib]
Method in brief: as §1

[13] = compound: C[C@@H](Oc1cc(-c2cnn(C3CCNCC3)c2)cnc1N)c1c(Cl)ccc(F)c1Cl [crizotinib]
Method in brief: as §1

[14] = compound: C[C@H](C1=CC=C(C=C1)C(=O)NC2=C3C=CNC3=NC=C2)N
Method in brief: as §1

[15] = compound: C[C@H](Nc1ncnc2nc[nH]c12)c1cc2cccc(Cl)c2c(=O)n1-c1ccccc1 [duvelisib]
Method in brief: as §1

[16] = compound: Cc1cc(Nc2cc(CN3CCOCC3)c3nc(C)c(Cc4ccc(Cl)cc4F)n3n2)n[nH]1 [gandotinib]
Method in brief: as §1

[17] = compound: Cc1cc(Nc2cc(N3CCN(C)CC3)nc(Sc3ccc(NC(=O)C4CC4)cc3)n2)n[nH]1 [tozasertib]
Method in brief: as §1

[18] = compound: Cc1ccc(-n2nc(C(C)(C)C)cc2NC(=O)Nc2ccc(OCCN3CCOCC3)c3ccccc23)cc1 [doramapimod]
Method in brief: as §1

[19] = compound: Cc1ccc(NC(=O)c2ccc(CN3CC[C@H](N(C)C)C3)c(C(F)(F)F)c2)cc1Nc1nccc(-c2cncnc2)n1 [bafetinib]
Method in brief: as §1

[20] = compound: Cc1cccc(CC(=O)N2CCc3c2ccc(-c2cn(C)c4ncnc(N)c24)c3F)n1
Method in brief: as §1

Sequence of UniProt Q9BXW6 (Q9BXW6 whole entry, looked up): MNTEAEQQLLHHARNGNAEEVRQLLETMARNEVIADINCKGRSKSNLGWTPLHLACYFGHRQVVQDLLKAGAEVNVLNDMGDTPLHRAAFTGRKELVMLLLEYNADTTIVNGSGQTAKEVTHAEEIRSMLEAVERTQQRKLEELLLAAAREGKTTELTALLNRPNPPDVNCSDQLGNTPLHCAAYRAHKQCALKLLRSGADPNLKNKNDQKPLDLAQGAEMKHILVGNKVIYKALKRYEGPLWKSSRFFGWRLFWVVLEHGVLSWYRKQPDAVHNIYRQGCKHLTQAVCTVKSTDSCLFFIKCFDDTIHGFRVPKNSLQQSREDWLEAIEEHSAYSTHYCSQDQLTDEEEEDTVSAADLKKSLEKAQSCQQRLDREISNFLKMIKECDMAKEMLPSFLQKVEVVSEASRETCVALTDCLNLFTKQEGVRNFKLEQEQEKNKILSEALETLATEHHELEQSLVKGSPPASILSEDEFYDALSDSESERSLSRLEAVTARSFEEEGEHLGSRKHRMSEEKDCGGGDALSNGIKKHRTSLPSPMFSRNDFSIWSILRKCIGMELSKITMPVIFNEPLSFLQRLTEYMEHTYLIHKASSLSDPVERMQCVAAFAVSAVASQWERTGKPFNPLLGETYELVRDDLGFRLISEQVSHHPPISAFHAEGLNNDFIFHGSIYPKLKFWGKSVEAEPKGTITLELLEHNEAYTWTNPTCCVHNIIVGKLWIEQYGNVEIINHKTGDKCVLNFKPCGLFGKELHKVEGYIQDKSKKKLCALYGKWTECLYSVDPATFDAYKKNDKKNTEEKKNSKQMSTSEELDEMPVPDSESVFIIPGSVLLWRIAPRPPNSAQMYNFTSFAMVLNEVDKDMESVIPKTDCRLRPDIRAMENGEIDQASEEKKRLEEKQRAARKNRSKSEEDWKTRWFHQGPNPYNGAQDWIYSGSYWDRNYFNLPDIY
Sequence of UniProt Q9UBD5 (Q9UBD5 whole entry, looked up): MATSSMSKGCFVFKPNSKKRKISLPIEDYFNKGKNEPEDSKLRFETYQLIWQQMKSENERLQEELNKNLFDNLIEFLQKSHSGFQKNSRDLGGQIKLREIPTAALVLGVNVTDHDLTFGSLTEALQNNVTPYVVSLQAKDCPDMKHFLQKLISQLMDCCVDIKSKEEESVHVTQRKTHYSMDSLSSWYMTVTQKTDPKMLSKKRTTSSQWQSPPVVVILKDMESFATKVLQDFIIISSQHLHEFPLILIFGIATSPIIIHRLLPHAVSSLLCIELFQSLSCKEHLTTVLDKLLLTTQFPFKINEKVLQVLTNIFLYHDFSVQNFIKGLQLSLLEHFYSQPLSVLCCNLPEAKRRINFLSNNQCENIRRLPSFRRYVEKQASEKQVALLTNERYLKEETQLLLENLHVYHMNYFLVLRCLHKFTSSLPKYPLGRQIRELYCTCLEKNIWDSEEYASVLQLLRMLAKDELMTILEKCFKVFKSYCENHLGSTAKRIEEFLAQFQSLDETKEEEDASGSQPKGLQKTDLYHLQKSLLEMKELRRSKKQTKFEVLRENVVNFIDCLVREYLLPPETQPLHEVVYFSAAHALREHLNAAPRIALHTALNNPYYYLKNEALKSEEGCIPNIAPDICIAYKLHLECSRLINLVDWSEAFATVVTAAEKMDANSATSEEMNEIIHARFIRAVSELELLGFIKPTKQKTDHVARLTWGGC
Sequence of UniProt Q4G0N4 (Q4G0N4 whole entry, looked up): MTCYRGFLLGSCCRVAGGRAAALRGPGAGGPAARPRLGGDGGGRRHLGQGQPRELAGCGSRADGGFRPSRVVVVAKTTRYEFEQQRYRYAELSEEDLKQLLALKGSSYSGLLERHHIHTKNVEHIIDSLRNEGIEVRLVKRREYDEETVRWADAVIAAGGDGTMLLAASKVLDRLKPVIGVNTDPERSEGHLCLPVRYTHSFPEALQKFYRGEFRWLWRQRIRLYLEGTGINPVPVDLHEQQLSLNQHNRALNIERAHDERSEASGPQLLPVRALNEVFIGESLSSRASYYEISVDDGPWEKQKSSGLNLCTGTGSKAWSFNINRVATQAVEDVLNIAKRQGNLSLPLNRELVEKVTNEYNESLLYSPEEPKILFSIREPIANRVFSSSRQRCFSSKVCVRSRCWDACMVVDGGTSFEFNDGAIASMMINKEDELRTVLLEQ
Sequence of UniProt Q14934 (Q14934 whole entry, looked up): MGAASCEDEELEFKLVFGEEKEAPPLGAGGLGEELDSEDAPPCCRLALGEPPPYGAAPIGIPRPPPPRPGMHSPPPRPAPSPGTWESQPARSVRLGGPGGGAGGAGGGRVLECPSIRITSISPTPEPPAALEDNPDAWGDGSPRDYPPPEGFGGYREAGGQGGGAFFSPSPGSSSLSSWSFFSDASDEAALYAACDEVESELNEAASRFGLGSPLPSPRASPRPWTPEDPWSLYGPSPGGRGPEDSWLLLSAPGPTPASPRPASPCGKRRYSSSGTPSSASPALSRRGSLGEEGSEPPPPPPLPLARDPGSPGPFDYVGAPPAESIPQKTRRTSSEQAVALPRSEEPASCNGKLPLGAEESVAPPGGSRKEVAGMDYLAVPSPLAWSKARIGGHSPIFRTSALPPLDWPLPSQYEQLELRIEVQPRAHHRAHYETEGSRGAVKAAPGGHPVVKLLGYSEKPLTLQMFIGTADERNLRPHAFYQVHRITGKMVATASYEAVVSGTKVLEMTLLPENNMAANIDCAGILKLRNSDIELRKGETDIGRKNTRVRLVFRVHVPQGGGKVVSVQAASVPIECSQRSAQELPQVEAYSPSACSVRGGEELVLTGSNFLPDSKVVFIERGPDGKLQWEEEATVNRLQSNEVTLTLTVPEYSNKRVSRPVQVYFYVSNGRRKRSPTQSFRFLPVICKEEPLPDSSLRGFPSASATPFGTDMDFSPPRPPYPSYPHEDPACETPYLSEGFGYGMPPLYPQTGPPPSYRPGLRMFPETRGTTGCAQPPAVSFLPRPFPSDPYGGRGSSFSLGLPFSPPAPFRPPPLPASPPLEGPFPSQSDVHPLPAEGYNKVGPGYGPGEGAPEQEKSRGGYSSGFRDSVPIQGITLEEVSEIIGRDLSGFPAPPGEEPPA
Sequence of UniProt P49757 (P49757 whole entry, looked up): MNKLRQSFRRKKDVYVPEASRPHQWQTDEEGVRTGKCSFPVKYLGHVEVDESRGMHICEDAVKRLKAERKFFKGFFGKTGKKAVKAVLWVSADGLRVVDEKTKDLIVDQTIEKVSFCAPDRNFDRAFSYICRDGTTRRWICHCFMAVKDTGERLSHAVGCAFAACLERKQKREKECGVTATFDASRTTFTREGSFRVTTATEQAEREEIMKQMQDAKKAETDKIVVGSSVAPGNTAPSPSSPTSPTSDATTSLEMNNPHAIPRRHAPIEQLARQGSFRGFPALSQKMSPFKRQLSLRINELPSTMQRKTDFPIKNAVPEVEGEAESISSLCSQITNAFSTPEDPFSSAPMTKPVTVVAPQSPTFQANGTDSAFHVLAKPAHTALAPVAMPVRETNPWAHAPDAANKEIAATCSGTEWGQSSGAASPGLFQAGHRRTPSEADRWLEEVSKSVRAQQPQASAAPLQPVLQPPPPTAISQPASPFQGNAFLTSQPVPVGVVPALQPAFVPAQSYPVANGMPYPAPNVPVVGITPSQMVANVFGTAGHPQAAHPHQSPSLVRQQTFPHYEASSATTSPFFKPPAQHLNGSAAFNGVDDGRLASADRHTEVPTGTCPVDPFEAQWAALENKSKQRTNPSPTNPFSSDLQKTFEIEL
Sequence of UniProt P24468 (P24468 whole entry, looked up): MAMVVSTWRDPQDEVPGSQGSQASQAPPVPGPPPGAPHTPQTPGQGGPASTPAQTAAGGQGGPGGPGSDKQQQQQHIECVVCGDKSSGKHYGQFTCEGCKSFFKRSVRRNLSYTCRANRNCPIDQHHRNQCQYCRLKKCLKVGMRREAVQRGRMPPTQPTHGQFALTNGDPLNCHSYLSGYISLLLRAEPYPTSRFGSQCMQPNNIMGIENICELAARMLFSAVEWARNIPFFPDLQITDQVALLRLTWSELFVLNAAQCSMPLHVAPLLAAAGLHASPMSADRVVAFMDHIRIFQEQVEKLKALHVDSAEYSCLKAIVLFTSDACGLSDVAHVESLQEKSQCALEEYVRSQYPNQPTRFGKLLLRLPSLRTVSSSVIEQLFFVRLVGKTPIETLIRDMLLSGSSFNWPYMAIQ
Sequence of UniProt Q96KB5 (Q96KB5 whole entry, looked up): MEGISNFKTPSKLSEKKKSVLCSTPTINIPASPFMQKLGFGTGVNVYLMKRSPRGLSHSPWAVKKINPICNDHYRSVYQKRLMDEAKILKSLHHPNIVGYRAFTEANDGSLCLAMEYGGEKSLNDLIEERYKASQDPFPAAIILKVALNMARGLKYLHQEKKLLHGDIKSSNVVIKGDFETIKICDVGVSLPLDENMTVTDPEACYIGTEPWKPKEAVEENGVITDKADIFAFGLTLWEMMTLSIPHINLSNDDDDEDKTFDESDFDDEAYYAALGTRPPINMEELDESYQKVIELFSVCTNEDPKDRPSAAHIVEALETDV
Sequence of UniProt P30419 (P30419 whole entry, looked up): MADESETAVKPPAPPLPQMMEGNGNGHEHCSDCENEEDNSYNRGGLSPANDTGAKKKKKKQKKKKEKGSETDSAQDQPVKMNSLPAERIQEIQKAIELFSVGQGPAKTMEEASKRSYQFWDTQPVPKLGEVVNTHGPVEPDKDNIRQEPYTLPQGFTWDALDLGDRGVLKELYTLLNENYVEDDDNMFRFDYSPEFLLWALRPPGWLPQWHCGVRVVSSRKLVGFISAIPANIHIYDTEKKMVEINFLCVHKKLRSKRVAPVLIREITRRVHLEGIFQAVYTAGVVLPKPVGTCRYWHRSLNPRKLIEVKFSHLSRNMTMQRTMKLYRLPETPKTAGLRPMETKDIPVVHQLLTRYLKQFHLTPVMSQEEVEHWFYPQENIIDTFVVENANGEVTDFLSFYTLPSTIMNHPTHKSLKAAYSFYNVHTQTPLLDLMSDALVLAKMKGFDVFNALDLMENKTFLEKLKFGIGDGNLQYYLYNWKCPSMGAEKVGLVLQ
Sequence of UniProt O60829 (O60829 whole entry, looked up): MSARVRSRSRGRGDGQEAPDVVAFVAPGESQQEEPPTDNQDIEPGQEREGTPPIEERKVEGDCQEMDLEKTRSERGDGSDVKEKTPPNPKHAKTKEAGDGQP

| Target | log2 fold change [1] | log2 fold change [2] | log2 fold change [3] | log2 fold change [4] | log2 fold change [5] | log2 fold change [6] | log2 fold change [7] | log2 fold change [8] | log2 fold change [9] | log2 fold change [10] | log2 fold change [11] | log2 fold change [12] | log2 fold change [13] | log2 fold change [14] | log2 fold change [15] | log2 fold change [16] | log2 fold change [17] | log2 fold change [18] | log2 fold change [19] | log2 fold change [20] |
| --- | --- | --- | --- | --- | --- | --- | --- | --- | --- | --- | --- | --- | --- | --- | --- | --- | --- | --- | --- | --- |
| PAK1 (UniProt Q13153) | -0.023 | 0.026 | 0.011 | -0.006 | 0.044 | -0.012 | 0.023 | 0.016 | 0.02 | -0.06 | -0.037 | -0.034 | 0.019 | -0.117 | 0.044 | -0.011 | -0.02 | -0.035 | 0.002 | -0.005 |
| NT5DC2 isoform 2 (UniProt Q9H857) | -0.037 | 0.02 | 0.026 | 0.007 | 0.032 | -0.037 | -0.035 | 0.013 | -0.001 | -0.055 | -0.036 | -0.019 | 0.004 | -0.018 | -0.01 | 0.021 | -0.019 | -0.029 | -0.027 | -0.027 |
| NMT1 (UniProt P30419) | 0.021 | 0.001 | 0.001 | 0.031 | 0.011 | -0.001 | 0.087 | -0.005 | 0.007 | -0.006 | 0.02 | 0.005 | -0.006 | 0.016 | -0.023 | -0.021 | 0.012 | -0.015 | 0.09 | -0.034 |
| NEBL (UniProt O76041) | 0.149 | 0.022 | -0.048 | 0.024 | 0.043 | -0.083 | 0.015 | -0.134 | -0.005 | 0 | 0.054 | -0.046 | 0.09 | 0.106 | 0.023 | -0.204 | 0.01 | -0.006 | -0.037 | -0.076 |
| NADK2 (UniProt Q4G0N4) | -0.025 | 0.106 | -0.036 | 0 | 0.04 | -0.052 | 0.3 (active) | -0.022 | -0.004 | -0.009 | 0.02 | -0.028 | -0.005 | -0.04 | 0.03 | 0.004 | 0.012 | -0.002 | 0.01 | 0.017 |
| PBK (UniProt Q96KB5) | 0.013 | -0.041 | -0.001 | -0.004 | -0.015 | -0.011 | 0.099 | -0.013 | -0.003 | -0.023 | -0.024 | -0.011 | -0.005 | 0.013 | -0.006 | -0.066 | -0.005 | -0.021 | -0.02 | -0.01 |
| MUC5AC (UniProt P98088) |  | -0.03 |  |  |  |  |  | -0.233 |  | 0.013 |  |  |  |  |  |  |  |  |  |  |
| PAPOLG (UniProt Q9BWT3) | -0.008 | 0.16 | 0.003 | -0.025 | 0.085 | 0.063 | 0.098 | -0.035 |  | 0.062 |  |  | -0.139 | -0.026 | 0.02 | -0.002 | -0.027 | 0.017 |  | 0.067 |
| NUMB isoform 2 (UniProt P49757) |  | -0.112 |  |  | 0.158 |  |  | 0.092 |  | -0.277 |  |  |  |  | 0.023 |  |  |  |  |  |
| PANK2 (UniProt Q9BZ23) | 0.057 | 0.108 |  | 0.023 | 0 | -0.01 | 0.014 | 0.35 (active) | -0.046 | -0.233 | 0.079 | 0.143 | -0.073 | -0.023 | -0.126 | 0.077 | 0.008 | -0.008 | -0.029 | 0.095 |
| NSUN7 (UniProt Q8NE18) | -0.191 | 0.176 | -0.001 | -0.035 |  | 0.21 | -0.026 |  | -0.006 |  | -0.094 | -0.001 | -0.374 | -0.039 |  | 0.022 | 0.152 | 0.045 | 0.285 | 0.125 |
| NFAT5 isoform 4 (UniProt O94916) |  |  |  |  |  |  |  |  |  |  |  | -0.138 | -0.028 |  |  |  |  | -0.158 | -0.053 |  |
| NR2F2 (UniProt P24468) | -0.053 | -0.154 | 0.056 |  | -0.047 |  |  | 0.072 | 0.012 | -0.077 | 0.06 | 0.072 | -0.022 | -0.163 | -0.046 | -0.153 |  | -0.005 | 0.037 | -0.023 |
| NFATC4 isoform 2 (UniProt Q14934) | -0.062 |  |  | -0.12 | 0.023 | 0.011 | -0.032 | 0.048 | 0.244 | 0.132 | 0.039 | 0.003 | -0.132 | -0.187 | -0.006 | 0.04 | 0.084 | 0.026 | -0.305 | 0.192 |
| NRIP1 (UniProt P48552) | -0.145 | 0.001 | -0.096 |  | 0.291 |  |  | -0.21 | 0.04 | -0.011 | -0.052 | -0.007 | -0.155 | -0.396 | -0.014 | 0.407 |  | 0.048 | -0.07 | 0.26 |
| NR2C2 isoform 2 (UniProt P49116) | 0.075 | -0.045 | -0.03 | 0.058 | 0.1 | -0.002 | -0.022 |  | -0.002 |  | -0.014 | -0.025 | -0.004 | 0.064 | -0.014 | -0.079 | -0.005 | -0.004 | 0.145 | -0.025 |
| MTHFD1 (UniProt V9GZ32) |  |  |  |  |  |  |  | 0.108 | 0 | -0.073 | -0.067 |  |  |  |  |  |  |  |  |  |
| PAGE4 (UniProt O60829) | 0.086 | 0.027 | -0.072 |  | -0.038 | -0.005 | -0.086 |  | 0.057 |  | -0.012 | -0.05 | -0.028 | 0.344 (active) | 0.091 | -0.102 | -0.023 | 0.11 | -0.004 | -0.134 |
| MYH6 (UniProt P13533) |  | 0.142 | -0.06 |  |  | -0.048 | 0.082 |  | 0.206 |  | -0.111 | -1.52 (active) | -0.097 |  |  |  | 0.009 | -0.245 | -0.132 |  |
| OSBPL1A (UniProt Q9BXW6) | -0.035 |  | 0.091 |  | 0.099 |  |  | -0.071 | 0.048 | 0.135 | -0.035 | -0.051 | -0.014 | -0.079 | 0.072 | 0.069 |  | 0.019 | -0.077 | 0.102 |
| ORC3 (UniProt Q9UBD5) | 0.16 |  |  |  |  |  |  | -0.035 | 0 | 0.105 | 0.213 |  |  | 0.129 |  | -0.311 |  |  |  | 0.082 |
